Screens: PubChem BioAssay, Broad Institute
Most compounds without a hit are left out; they make up all but 2.8% or so of the library.
CDK5 p35 inh = CDK5/p35 (human) kinase inhibition; inhibition, % at 10 µM; 0.01% of 330,000 active; Recombinant CDK5/p35, ADP-Glo luminescence, 60 min; Q00535+Q15078;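 active = highest replicate inhibition of at least 50% and at least 75% of replicates reaching 50%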
SIRT5 inh = blocks human SIRT5 desuccinylation of peptide. Purified SirT5, succinyl-peptide AMC, trypsin-coupled fluorescence. inhibition, % at 15 µM. 1.1% of 330,000 active. AID 652115; in the data active = inhibition above about 15%
PvdQ acylase = blocks Pseudomonas aeruginosa PvdQ acylase activity. purified PvdQ acylase, fluorescence plate reader. inhibition, % at 10 µM. 0.063% of 340,000 active. AID 488965; in the data active = inhibition above about 30%, passing the limit was not always enough
FGF22 binding = binders of recombinant human FGF22 by thermal shift | Q9HCT0 | SYPRO orange fluorescence; percent of sucrose octasulfate shift, DMSO zero | activity (Tm shift, normalised), % at 9.99 µM | 1.5% of 340,000 active;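 active = mean Tm shift, scaled 0 neutral to 100 positive control, at about 1.3% or above, every replicate too, limit read from the data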
Target sequence (Q9HCT0 whole entry, looked up): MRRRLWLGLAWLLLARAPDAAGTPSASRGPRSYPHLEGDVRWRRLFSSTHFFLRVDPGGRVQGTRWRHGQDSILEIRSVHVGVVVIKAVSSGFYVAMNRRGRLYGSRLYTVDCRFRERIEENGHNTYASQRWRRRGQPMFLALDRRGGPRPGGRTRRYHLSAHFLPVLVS
PglD inh = PglD (C. jejuni) enzyme inhibition. 0.098% of 360,000 active. purified PglD enzyme, DTNB colorimetric CoA detection. inhibition, % at 12.5 µM; in the data active = inhibition above about 16%, passing the limit was not always enough
dFosB activator = mouse delta FosB homodimer activation | activation, % at 25 µM | purified delta FosB, TAMRA-CDK5 oligo fluorescence polarization; percent of positive-control signal above neutral wells | AID 493131 | 0.99% of 340,000 active;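 active = mean activation above about 17%, with every replicate also reaching it, limit read from the data, passing the limit was not always enough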
Target sequence (P13346 whole entry, looked up): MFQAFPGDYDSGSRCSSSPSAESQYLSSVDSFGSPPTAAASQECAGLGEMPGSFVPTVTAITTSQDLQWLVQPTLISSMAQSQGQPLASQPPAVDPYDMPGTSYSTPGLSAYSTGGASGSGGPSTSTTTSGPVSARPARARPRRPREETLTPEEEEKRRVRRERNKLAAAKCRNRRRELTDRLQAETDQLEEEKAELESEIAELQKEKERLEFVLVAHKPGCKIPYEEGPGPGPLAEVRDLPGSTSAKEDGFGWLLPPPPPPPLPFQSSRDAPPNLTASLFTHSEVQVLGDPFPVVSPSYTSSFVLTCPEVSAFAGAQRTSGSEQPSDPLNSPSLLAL
Hits are given with their value; 0 = inactive; - = no result given; ! = a repeat was not active.

SMILES | CDK5 p35 inh | SIRT5 inh | PvdQ acylase | FGF22 binding | PglD inh | dFosB activator
CO[C@@H]1CN(C)C(=O)c2ccc(NC(=O)Nc3ccccc3)cc2OC[C@@H](C)N(C(C)=O)C[C@H]1C | - | 22 | - | 0 | - | -
Cc1noc(C)c1S(=O)(=O)N(C)C[C@@H]1Oc2ccc(NS(=O)(=O)c3cn(C)cn3)cc2CC(=O)N([C@H](C)CO)C[C@H]1C | - | - | - | 0 | 0 | -
CC(OC(=O)c1cccnc1Cl)C(=O)Nc1ccc2c(c1)OCCO2 (configuration not stated) | 0 | 0 | 0 | 42.9 | - | 0
Cc1cc(C)n2nc(C)c(-c3ccccc3)c2n1 | 0 | 0 | 0 | 0 | - | 0
O=C(Nc1nc2c(s1)CCCC2)c1ccc2ncsc2c1 | 0 | 0 | 0 | 1.7 | 0 | 0
CC(C)NC(=O)Nc1cccc2c1O[C@H](CN(C)S(=O)(=O)c1ccc(Cl)cc1)[C@@H](C)CN([C@@H](C)CO)C2=O | - | 0 | - | 0 | 0 | -
O=C(C[C@H]1C=C[C@H](NC(=O)CN2CCOCC2)[C@H](CO)O1)NC1CCCCC1 | - | 0 | - | 0 | 0 | -
O=C(Nc1cccnc1)c1ccc(CSc2ccccc2)cc1 | 0 | 0 | 0 | 0 | - | 0
S=c1[nH]c(-c2ccccc2)cn1/N=C/c1ccc(Br)cc1 | 0 | 0 | 0 | 43 | - | 0
CC(C)c1ccccc1NC(=S)NC(C)c1ccccc1 (configuration not stated) | 0 | 0 | 0 | 43.6 | - | 0
CCN1C=C(C(C)=O)C(=O)CC1 | 0 | - | 0 | 43.3 | 0 | 0
CO[C@@H]1CN(C)C(=O)c2cc(NS(=O)(=O)c3cccc(C)c3)ccc2OC[C@@H](C)NC[C@@H]1C | - | 0 | - | 0 | 0 | -
Cc1noc(C)c1NC(=O)Nc1ccc2c(c1)C(=O)N([C@@H](C)CO)C[C@H](C)[C@H](CN(C)C(=O)Nc1ccc(F)cc1)O2 | - | 0 | - | 0 | 0 | -
C[C@@H]1CCCCO[C@H](CN(C)S(=O)(=O)c2ccc(Cl)cc2)[C@H](C)CN([C@@H](C)CO)C(=O)c2cc(N(C)C)ccc2O1 | - | 21 | - | 0 | 0 | -
Cn1c(=O)c2c(nc(Sc3ncnn3CC(=O)NC(C)(C)C)n2C)n(C)c1=O | 0 | 0 | 0 | 43 | 0 | 0
CC(C)NC(=O)Nc1ccc2c(c1)C(=O)N(C)[C@H]1CC[C@H](CC(=O)Nc3ccccc3)O[C@H]1CO2 | - | 0 | - | 0 | 0 | -
O=C(O)C[C@@H]1CC[C@@H](NC(=O)CCN2CCCCC2)[C@@H](CO)O1 | - | 0 | - | - | - | -
Cc1ccc(C(=O)N/C(=C\c2ccc3c(c2)OCO3)C(=O)Nc2ccc(C(=O)O)cc2)cc1 | 0 | 0 | 0 | 43.0 | - | 0
FC(F)Sc1ccc(NC(=S)NC(c2ccccc2)c2ccccc2)cc1 | 0 | 0 | 0 | 0 | - | 0
OC(CNCc1ccccc1)COc1ccccc1 (configuration not stated) | 0 | 24.0 | 0 | 0 | 0 | 0
O=C(C[C@H]1CC[C@H](NC(=O)c2ccccn2)[C@H](CO)O1)NCc1cccc(F)c1 | - | 0 | - | 0 | 0 | -
O=C1c2cccc3cccc(c23)C(=O)N1CC1CCN(CC(O)COc2ccc3ccccc3c2)CC1 (configuration not stated) | 0 | 0 | 0 | 0 | 0 | 0
CC(C)N(C(=O)[C@H]1C[C@H](CC(=O)NCc2ccco2)C(=O)N2CCc3c([nH]c4cc(CCC(=O)N(C)C)ccc34)[C@]12C)C(C)C | 0 | 30 | 0 | 0 | 0 | 0
COc1ccc(C(=O)C2CCCN(Cc3cn[nH]c3-c3ccccc3)C2)cc1OC (configuration not stated) | 0 | 29 | 0 | 0 | 0 | 0
CCN(CC)c1ccc(/C=N/NC(=O)Cc2nnc(NC(=O)Nc3ccccc3)s2)cc1 | 0 | 0 | 0 | 0 | - | 25
SMILES | CDK5 p35 inh | SIRT5 inh | PvdQ acylase | FGF22 binding | PglD inh | dFosB activator
COc1ccc(Cc2noc(CN3CCN(Cc4csc(C)n4)CC3)n2)cc1OC | 0 | 0 | 0 | - | - | 0
CCNc1nc(NCC)nc(N(C#N)CCOc2ccccc2)n1 | 0 | 0 | 0 | 0 | - | 0
CCN(CC)c1ccc(/C=N/NC(=O)Nc2ccccc2)cc1 | 0 | 0 | 0 | 0 | - | 0
COc1ccc(S(=O)(=O)N2CCOCC2)cc1NC(=O)COC(=O)c1[nH]c(C)c(C(C)=O)c1C | 0 | 17 | 0 | 0 | 0 | 0
COc1ccc(Nc2nnc(SCC(=O)NC3CC3)s2)cc1 | 0 | 0 | 0 | 0 | 0 | 0
CCN(CC)CCOC(=O)c1ccc(N/C=C(/C#N)c2nc(-c3cc4ccccc4oc3=O)cs2)cc1 | 0 | 0 | 0 | 0 | 0 | 39.0
O=C1C=C(c2ccccc2Oc2ccccc2)C[C@@H](c2ccc(F)cc2)C1 | - | - | - | 43 | 0 | -
COc1cc(C2=NOC(C(=O)NCc3cccnc3)C2)cc(OC)c1OC (configuration not stated) | 0 | 0 | 0 | 0 | 0 | 0
O=C(N/N=C/c1ccc(Cl)cc1)c1cc(-c2cccnc2)nc2ccccc12 | 0 | 0 | 0 | 0 | 0 | 0
CCC(C)C(NC(N)=O)C(=O)Nc1ccc(C(=O)OC)cc1 (configuration not stated) | 0 | 0 | 0 | 43 | 0 | 0
O=C(N/N=C/c1ccc(F)cc1)c1cccc(NC(=O)c2ccc(F)cc2)c1 | 0 | 0 | 0 | 0 | 0 | 0
O=C(CN(C(=O)c1csnn1)c1cccc(F)c1)NCc1ccc2c(c1)OCO2 | 0 | 0 | 0 | 43 | 0 | 0
C[C@@H]1CCCCO[C@@H](CN(C)CC2CCCCC2)[C@@H](C)CN([C@@H](C)CO)C(=O)c2cc(NS(=O)(=O)c3ccc(F)cc3)ccc2O1 | - | 19 | - | 0 | 0 | -
COc1ccc(CN(C)C[C@H]2Oc3ccc(NC(=O)C4CCCCC4)cc3CC(=O)N([C@H](C)CO)C[C@H]2C)cc1 | - | 0 | - | 0 | 0 | -
C[C@@H]1CN([C@@H](C)CO)S(=O)(=O)c2ccc(-c3ccc(C#N)cc3)cc2O[C@@H]1CN(C)C | - | 0 | - | 0 | 0 | -
COc1ccccc1-c1cccc(-c2nc(C(=O)Nc3nccs3)cc3c2[C@@H](CCO)N(C(=O)CC2CC2)C3)c1 | - | 15.7 | - | 0 | - | -
C[C@@H]1CN([C@H](C)CO)C(=O)Cc2cc(NC(=O)c3ccncc3)ccc2O[C@H]1CN(C)S(=O)(=O)c1cn(C)cn1 | - | 0 | - | 0 | 0 | -
COc1ccc2nc(NC(=O)CCn3cccc3)sc2c1 | 0 | - | 0 | - | 0 | 0
C[C@H](CO)N1C[C@H](C)[C@@H](CN(C)Cc2ccc(Cl)c(Cl)c2)Oc2ccc(NC(=O)CCCN(C)C)cc2CC1=O | - | 0 | - | 0 | 0 | -
CN(C)S(=O)(=O)c1ccc2c(c1)nc(CCC(=O)O)n2C | 0 | 0 | 0 | - | 0 | 0
CCCc1cc2c(=O)c(-c3cscn3)c(C(=O)OCC)oc2cc1O | 0 | 0 | 0 | 43.4 | 0 | 0
Cc1ccccc1-c1ccc2c(c1)O[C@@H](CN(C)C(=O)Nc1ccc(F)cc1)[C@@H](C)CN([C@@H](C)CO)S2(=O)=O | - | 19 | - | 0 | 0 | -
CCC(=O)N1[C@H](CO)[C@@H](c2ccccc2)C12CN(CCC(F)(F)F)C2 | - | 15.4 | - | 0 | - | -
O=C(C[C@H]1CC[C@H]2[C@@H](COC[C@@H](O)CN2C(=O)c2ccccc2F)O1)NCc1ccc(-c2ccccc2)cc1 | - | 0 | - | 0 | 0 | -
COc1ccc2c3c(n(C)c2c1)[C@H](CO)N(Cc1ccccc1)CC31CCN(S(=O)(=O)c2ccc(C)cc2)CC1 | - | 0 | - | 0 | - | -
